Screening results (PubChem BioAssay)
Most compounds without a hit are left out; they make up all but 6.7% or so of the library.
C diff growth = C. difficile growth inhibition; Clostridium difficile clinical isolate growth, OD600, 24 h; stronger effect = lower value; growth activity, negative = inhibition, % at 16 µg/mL (by protocol); 86,000 compounds, 0.25% hits;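 active = mean growth activity at or below -80% and every replicate also at or below -80%; inconclusive = mean at or below -80% but some replicate above -80%; inactive = mean growth activity above -80%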;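 also: 0% = DMSO wells and -100% = levofloxacin 16 µg/mL wells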
T cruzi growth-1 = inhibitors of T. cruzi proliferation | T. cruzi beta-gal in NIH3T3, GalScreen luminescence, 90 h | inhibition, % at 8.34 µM | 77,000 compounds, 5.9% hits;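 active = mean inhibition above about 93%, with at least 55% of replicates each passing it, limit read from the data, passing the limit was not always enough; inconclusive = only one of those two conditions holds; inactive = neither condition holds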
Pf Dd2 growth = P. falciparum Dd2 growth inhibition. SYBR Green, 72 h; stronger effect = lower value. 94,000 compounds, 2.3% hits. activity change, % at 10 µM. AID 1159554; in the data active = activity change below about -80%; inconclusive = no clear call, values can overlap the other calls
T cruzi growth-2 = inhibitors of T. cruzi proliferation; shares compounds with T cruzi growth-1; T. cruzi beta-gal in NIH3T3, GalScreen luminescence, 90 h; inhibition, % at 8.35 µM; 5,600 compounds, 72% hits; AID 651739;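 active = mean replicate inhibition above about 95% and at least 55% of replicates individually reaching it, limit read from the data; inconclusive = only one of the two criteria is met; inactive = neither criterion is met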
T cruzi growth-3 = Trypanosoma cruzi proliferation inhibition. shares compounds with T cruzi growth-1. inhibition, % at 2.09 µM. AID 651740. T. cruzi beta-gal in NIH3T3, GalScreen luminescence, 90 h. 5,600 compounds, 21% hits;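 active = mean inhibition above about 95%, with at least 55% of replicates also reaching it, limit read from the data; inconclusive = meets just one of the two conditions; inactive = meets neither condition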;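 also: plate controls were neutral control median for no effect and positive control median for full effect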
NIH3T3 tox = cytotoxicity in mouse NIH/3T3 fibroblasts. shares compounds with T cruzi growth-1. NIH/3T3 viability, CellTiter-Glo ATP luminescence, 90 h. cytotoxicity (signal decrease), % at 8.35 µM. 5,600 compounds, 14% hits. AID 651742;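 active = mean signal decrease across replicates above about 35% based on untreated-well scatter, with enough replicates individually passing, limit read from the data; inconclusive = no rule stated though some were filed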;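 also: 0% = median of neutral control wells and 100% = median of positive control wells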
3T3 cytotox 2 = NIH/3T3 (mouse) viability loss; inhibition, % at 24.9 µM; shares compounds with T cruzi growth-1; NIH/3T3 viability, CellTiter-Glo ATP luminescence, 90 h; AID 651744; 5,600 compounds, 56% hits;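 active = mean loss of cell viability signal at or above a set limit, and enough replicates individually reaching it; inconclusive = meets only the mean limit or only the replicate share; inactive = meets neither condition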;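 also: 0% = median of neutral control wells and 100% = median of positive control wells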
* hit, by the source's call; ? = inconclusive; / = not tested or not shown.

SMILES	C diff growth	T cruzi growth-1	Pf Dd2 growth	T cruzi growth-2	T cruzi growth-3	NIH3T3 tox	3T3 cytotox 2
N#C[C@H]1[C@@H](c2ccc(C#Cc3cccc(F)c3)cc2)[C@@H](CO)N1C(=O)C1CCOCC1	15	22	3	/	/	/	/
C[C@@H]1CN([C@H](C)CO)C(=O)c2cc(NC(=O)NC3CCCCC3)ccc2O[C@@H]1CN(C)Cc1ccc2c(c1)OCO2	-5	22	-30	/	/	/	/
C[C@H](CO)N1C[C@H](C)[C@H](CN(C)CC2CC2)Oc2c(NS(=O)(=O)c3cccs3)cccc2C1=O	-1	48	10	/	/	/	/
CC(C)CC#Cc1ccc2c(c1)O[C@@H](CN(C)S(=O)(=O)c1cccc(F)c1)[C@H](C)CN([C@H](C)CO)S2(=O)=O	8	121*	-56	103*	87	45*	106*
COc1ccccc1NC(=O)N[C@H]1CC[C@H](CCn2cc(-c3ccccc3OC)nn2)O[C@@H]1CO	7	149*	27	20	22	1	?
N#C[C@@H]1[C@@H](c2ccc(C#CC3CC3)cc2)[C@H](CO)N1S(=O)(=O)c1ccccc1	0	96*	-64	?	102*	7	?
C[C@H](CO)N1C[C@H](C)[C@@H](CN(C)S(C)(=O)=O)Oc2cc(C#CC3CCCC3)ccc2S1(=O)=O	/	123*	-11	102*	36	20	66*
C[C@H]1CN([C@@H](C)CO)C(=O)Cc2cc(NC(=O)Cc3ccccc3)ccc2O[C@@H]1CN(C)Cc1ccc(-c2ccccc2)cc1	39	107*	-26	113*	75	8	73*
Cn1cnc(CCNC(=O)C[C@H]2CC[C@H]3[C@@H](COC[C@H](O)CN3C(=O)Nc3ccc(Cl)cc3)O2)c1	/	44	1	/	/	/	/
C[C@@H]1CN([C@H](C)CO)C(=O)CCCn2cc(nn2)CO[C@@H]1CN(C)C(=O)Cc1ccccc1	-2	33	5	/	/	/	/
O=C(Nc1cccc(F)c1)N[C@@H]1CC[C@@H](CCNS(=O)(=O)c2cccc(Cl)c2)O[C@@H]1CO	/	121*	-77	56	-9	-27	-5
Cc1cccc(CN(C)C[C@@H]2Oc3ncc(-c4cc5ccccc5o4)cc3C(=O)N([C@H](C)CO)C[C@@H]2C)c1	21	99*	-63	106*	77	44*	104*
O=C([C@@H]1[C@@H](CO)[C@@H]2Cn3c(ccc(C4=CCCCC4)c3=O)[C@@H]2N1Cc1nccs1)N1CCCCC1	2	-1	13	/	/	/	/
C[C@H]1CN([C@@H](C)CO)C(=O)Cc2cc(NS(=O)(=O)c3ccccc3)ccc2O[C@@H]1CN(C)C	4	/	-4	/	/	/	/
O=C(C1CC1)N1CC[C@@H]2[C@@H](CO)Nc3ccc(-c4cccc(F)c4)cc3[C@@H]21	-22	109*	-5	101*	83	-1	26*
C[C@@H]1CCCCO[C@@H](CN(C)C(=O)Nc2ccc(C(F)(F)F)cc2)[C@H](C)CN([C@@H](C)CO)C(=O)c2cc(NC(=O)Nc3ccccc3)ccc2O1	-7	/	-28	/	/	/	/
CCCNC(=O)N1CC2(CCN(C(=O)Nc3cccc(F)c3)CC2)c2c(n(C)c3cc(OC)ccc23)[C@@H]1CO	20	/	-56	/	/	/	/
COc1ccc(NC(=O)Nc2ccc3c(c2)CC(=O)N([C@@H](C)CO)C[C@@H](C)[C@H](CN(C)C(=O)Nc2ccccc2)O3)cc1	9	/	-11	/	/	/	/
COc1ccc(NC(=O)N(C)C[C@@H]2OCCCC[C@@H](C)Oc3ccc(NC(=O)Cc4ccccc4)cc3C(=O)N([C@@H](C)CO)C[C@@H]2C)cc1	-5	31	-58	/	/	/	/
C[C@@H]1CN([C@@H](C)CO)C(=O)Cc2cc(NS(C)(=O)=O)ccc2O[C@H]1CN(C)C(=O)Nc1ccc(C(F)(F)F)cc1	-2	25	17	/	/	/	/
CC(C)NC(=O)N(C)C[C@@H]1Oc2cc(C#Cc3cccc(F)c3)ccc2S(=O)(=O)N([C@@H](C)CO)C[C@@H]1C	-12	92	-73	/	/	/	/
